Molecules are shown by their SMILES.

Our source for the Percent Effect values is ChEMBL document CHEMBL3988442, “University of Dundee, Small-Polar-MMV Screening Library” (2021).

The target of the assay is AMP-activated protein kinase, AMPK (Homo sapiens) (UniProt P54646+O43741+P54619+Q9UGJ0+Q9Y478+Q13131+Q9UGI9). Nature of the assay: AMP-dependent Kinase enzyme assay. An in vitro enzyme assay that detects ADP turnover that is directly proportional to AMPK activity. This uses naive AMPK that is activated during the assay with MK-8722. The assay is classed as functional. Details: scale not given: direction of the effect not stated beside the values. To be noted: 30 µM.
For `COc1ccc(C(=O)NCc2ccco2)nn1`, the Percent Effect was -4.45%. To `Cn1nc2c(c1NC(=O)c1ccc(Cl)s1)CCC2` belongs 0.899%.

With `Cc1cc(O)n2nc(C3CCN(C(=O)c4ccccn4)CC3)cc2n1`, the Percent Effect is 6.67%. As for `CCC(CC)C(=O)N1CCC2(CC1)c1ccccc1[C@@H](OC)[C@@H]2O`, the figure is 14%. To `O=C(CCn1cc(Cl)cn1)N1CCCC(O)(CO)CC1` (stereo not given) belongs -3.36%; to `Cc1ncsc1C(=O)OCCN1CCCCCC1=O`, 5.73%. As for `OCCN1CCN(Cc2coc(-c3ccccc3Cl)n2)CC1`, the figure is -12.1%; as for `O=S(=O)(NCc1cn2ccccc2n1)N1CCOCC1`, 9.32%; as for `Cc1ccc2occ(CN3CCN(c4ncccn4)CC3)c(=O)c2c1`, -1.29%.

For the molecule `COc1ccc(CN(Cc2ccsc2)CC2CCCO2)cn1` (stereo not given), the Percent Effect came to 5.75%. As for `COCCC(=O)N1CCC(c2nnc(-c3ccsc3)o2)CC1`, the figure is 2.43%; as for `Cn1cc(S(=O)(=O)Nc2ccc3[nH]c(C4CCC4)nc3c2)cn1`, -6.7%.

On to `CCOCC1(CNCc2cc(O)c3cc(C)ccc3n2)CC1`, for which the Percent Effect is -2.54%. To `CCCc1nnc(N2CCC(N3CCCC3)CC2)o1` belongs -4.2%. To `CC(C)(CN1CCC2(CCOCC2)CC1)N1CCOCC1` belongs -0.161%; to `COCCCN1CC2(CCN(C(=O)c3ncc(F)cc3F)CC2)CC1=O`, -0.49%; to `COc1cccc([C@@]2(O)CC[C@@H]3CN(C(=O)c4ccn(C)n4)C[C@@H]32)c1`, 12.3%. To `COc1cccc(Cn2ncnc2CCC(C)N2CCN(C)CC2)c1` (stereo not given) belongs -1.98%; to `COC[C@]1(O)CCN(c2cc(N3CCOCC3)ncn2)CC1(C)C`, -1.8%. For `NC(=O)CN(Cc1ncc(-c2ccc(Cl)cc2)o1)C1CCCC1`, the Percent Effect was -5.3%. To `Cc1cc(F)ccc1N1CCCC(NC(=O)CCc2ccncc2)C1` (stereo not given) belongs 14.9%; to `CCn1c(C2CCNCC2)nn(CCn2ccc(C)n2)c1=O`, 5.45%; to `O=C(Nc1ccccn1)NC1CCN(c2ccccc2OC(F)F)C1` (stereo not given), -0.894%.

In the case of `CN(CCC#N)C(=O)Cn1cnc2c(Br)cccc2c1=O`, the Percent Effect came out at 2.35%. As for `Clc1ccc2c(c1)C=C(CNC1CCc3ncnn3C1)CO2` (stereo not given), the figure is 12.6%; as for `CS(=O)(=O)NC(=O)c1ccn(-c2ccc(Cl)c(Cl)c2)n1`, 4.97%; as for `CCCc1nn(Cc2ccc(Br)s2)c(=O)o1`, 9.29%.

Regarding `Cc1cc(S(=O)(=O)N(CCO)C2CC2)ccc1F`, the Percent Effect was 0.797%. As for `Cc1ccnc(NC(=O)c2ccc(F)c(S(=O)(=O)NC3CC3)c2)c1`, the Percent Effect is -7.9%. To `CN(Cc1nnnn1C1CC1)CC1COc2ccccc2O1` (stereo not given) belongs 4.32%; to `c1cnc(N2CCC(c3nccn3CC3CC3)CC2)nc1`, 9.63%; to `CC(C)OCCS(=O)(=O)N1CCN(Cc2ccco2)CC1`, -2.52%. As for `N#Cc1ccc(CN(CCF)Cc2cccc(F)c2)cc1`, the figure is -7.25%; as for `CCc1ccccc1OCCN(C)C(=O)CN1CCCC1`, -130%.

Turning to `Oc1cc(C2CCCCN2Cc2cccs2)nc(-c2ccncc2)n1` (stereo not given), the Percent Effect turned out to be 1.11%. To `CN(Cc1cccc(-n2cccn2)c1)Cc1c[nH]cn1` belongs -6.63%.

Consider `CC(C)c1nc(CN(C)C(=O)C(O)c2ccc(Cl)cc2)cs1` (stereo not given), for which the Percent Effect is -2.36%.

Take `CCC(O)CNC(=O)c1cc(COc2ccc(OC)cc2Cl)[nH]n1` (stereo not given): the Percent Effect came to 2.19%.

On to `CCOc1ccccc1C(C(=O)O)N(C)Cc1nc(C)c[nH]1` (stereo not given), for which the Percent Effect turned out to be 7.59%.

Regarding `COCc1c(Cl)cccc1NC(=O)CNC(=O)C(C)(C)C`, the Percent Effect is -4.63%.
